{"source": "PubChem BioAssay (EPA / NIEHS)", "note": "Activity calls are given as the source filed them. How the source made its calls: active means hit-call score of the fitted dose curve at least 0.9, where 1 is the maximum; inactive means score below 0.9."}
{"read-out": "not listed separately", "assay": "CEETOX_H295R_PROG: CeeTox H295R High-throughput Steroidogenesis Assay for Progesterone (PROG) (AID 2283442);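 on AC50: human H295R adrenal cells primed with 10 µM forskolin before dosing; progesterone secreted into medium by H295R cells measured by HPLC-MS/MS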", "conditions": "actives raise or lower the signal", "outline": "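Adrenal H295R line, forskolin-stimulated (10 uM, 48 h) before dosing. 48 h exposure, 0.1% DMSO vehicle. Secreted progesterone by reverse-phase HPLC with ESI+ MS/MS quantification; DMSO-normalised bidirectional curve fit.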"}
{"smiles": "CCN(CC)CCOc1ccc(C(=C(Cl)c2ccccc2)c2ccccc2)cc1", "AC50": "0.0347 µM (active)"}
{"smiles": "CCC(C)N(C)C(=O)c1cc2ccccc2c(-c2ccccc2Cl)n1", "note": "(stereo not drawn)", "AC50": "3.89 µM (active)"}
{"smiles": "O=C(O)CN(CC(=O)O)CC(=O)O", "outcome": "inactive"}
{"smiles": "CCCCCCCCCC[N+](C)(C)[O-]", "AC50": "3.86 µM (active)"}
{"smiles": "O=C1c2c(O)cccc2Cc2cccc(O)c21", "outcome": "inactive"}
{"smiles": "COc1ccc(C(=O)Nc2nc3ccccc3c(NCc3ccccc3)c2C#N)cc1", "AC50": "1.49 µM (active)"}
{"smiles": "S=c1[nH]c2ccccc2s1", "outcome": "inactive"}
{"smiles": "O=C1NC(=O)C(c2ccccc2)(c2ccccc2)N1", "outcome": "inactive"}
{"smiles": "O=C(Oc1ccccc1)c1cccc(C(=O)Oc2ccccc2)c1", "outcome": "inactive"}
{"smiles": "CC1=C(C)S(=O)(=O)CCS1(=O)=O", "AC50": "1.03 µM (active)"}
{"smiles": "CCCCc1nc2cccnc2n1Cc1ccc(-c2ccccc2-c2nnn[nH]2)cc1", "AC50": "9.12 µM (active)"}
{"smiles": "CC(=O)O[C@]1(C(C)=O)CC[C@H]2[C@@H]3C=C(Cl)C4=CC(=O)[C@@H]5C[C@@H]5[C@]4(C)[C@H]3CC[C@@]21C", "outcome": "inactive"}
{"smiles": "Oc1ccccc1O", "outcome": "inactive"}
{"smiles": "O=C1OC(c2ccc(O)cc2)(c2ccc(O)cc2)c2ccccc21", "AC50": "2.39 µM (active)"}
{"read-out": "Tumor necrosis factor receptor superfamily member 6 (Homo sapiens) (UniProt P25445)", "assay": "LTEA_HepaRG_FAS: Life Technologies and Expression Analysis (LTEA) Assay for Fas cell surface death receptor (FAS) using HepaRG (AID 2283447)", "conditions": "mRNA level, 48 h; actives raise or lower the signal", "outline": "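Differentiated human HepaRG cells, pre-cultured 48 h, were exposed in duplicate for 48 h to 8-point half-log concentrations (top 100 uM, 0.5% DMSO) in serum-free induction medium; FAS mRNA measured by qRT-PCR, normalized to ACTB/GAPDH/POLR2A, bidirectional fit versus DMSO.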"}
{"smiles": "CCN(CC)CCOc1ccc(C(=C(Cl)c2ccccc2)c2ccccc2)cc1", "outcome": "inactive"}
{"smiles": "CCC(C)N(C)C(=O)c1cc2ccccc2c(-c2ccccc2Cl)n1", "note": "(stereo not drawn)", "outcome": "inactive"}
{"smiles": "O=C(O)c1[nH]n(-c2ccc(S(=O)(=O)O)cc2)c(=O)c1N=Nc1ccc(S(=O)(=O)O)cc1", "outcome": "inactive"}
{"smiles": "CO[C@@H]1COCC[C@@H]1N[C@@H]1CC[C@@](C(=O)N2CCc3ncc(C(F)(F)F)cc3C2)(C(C)C)C1", "outcome": "inactive"}
{"smiles": "CC(=O)OC1CC(C)OC(C)O1", "note": "(stereo not drawn)", "outcome": "inactive"}
{"smiles": "CCCCCCC(CCCCCCCCCCC(=O)OCC(COC(C)=O)OC(C)=O)OC(C)=O", "note": "(stereo not drawn)", "outcome": "inactive"}
{"smiles": "CN(C)CCCN1c2ccccc2Sc2ccc(Cl)cc21", "outcome": "inactive"}
{"smiles": "O=C(O)CN(CC(=O)O)CC(=O)O", "outcome": "inactive"}
{"smiles": "Cc1ccc(-c2cc(C(F)(F)F)nn2-c2ccc(S(N)(=O)=O)cc2)cc1", "AC50": "84.5 µM (active)"}
{"smiles": "N[C@@H](Cc1c[nH]c2ccccc12)C(=O)O", "outcome": "inactive"}
{"smiles": "CCCCOC(=O)CCCCC(=O)OCCCC", "outcome": "inactive"}
{"smiles": "C#CC(O)C(CC)CCCC", "note": "(stereo not drawn)", "outcome": "inactive"}
{"smiles": "CCCCCCCCCC[N+](C)(C)[O-]", "outcome": "inactive"}
{"smiles": "O=C1c2c(O)cccc2Cc2cccc(O)c21", "outcome": "inactive"}
{"smiles": "CCCCCCCC(=O)OC", "outcome": "inactive"}
{"smiles": "NC(=Nc1ccccc1)Nc1ccccc1", "outcome": "inactive"}
{"smiles": "O=C(N[C@@H](c1ccccc1)[C@@H]1CCCCN1)c1cccc(C(F)(F)F)c1Cl", "outcome": "inactive"}
{"smiles": "COc1ccc(C(=O)Nc2nc3ccccc3c(NCc3ccccc3)c2C#N)cc1", "outcome": "inactive"}
{"smiles": "O=C(O)CC(O)(CC(=O)O)C(=O)O", "outcome": "inactive"}
{"smiles": "S=c1[nH]c2ccccc2s1", "outcome": "inactive"}
{"smiles": "O=C1NC(=O)C(c2ccccc2)(c2ccccc2)N1", "outcome": "inactive"}
{"smiles": "O=C(Oc1ccccc1)c1cccc(C(=O)Oc2ccccc2)c1", "outcome": "inactive"}
{"smiles": "CC1=C(C)S(=O)(=O)CCS1(=O)=O", "AC50": "76.8 µM (active)"}
{"smiles": "CC(C)OC(=O)C(C)(C)Oc1ccc(C(=O)c2ccc(Cl)cc2)cc1", "outcome": "inactive"}
{"smiles": "CC(COCC(C)OC(=O)c1ccccc1)OC(=O)c1ccccc1", "note": "(stereo not drawn)", "outcome": "inactive"}
{"smiles": "CCCCc1nc2cccnc2n1Cc1ccc(-c2ccccc2-c2nnn[nH]2)cc1", "outcome": "inactive"}
{"smiles": "CC(=O)O[C@]1(C(C)=O)CC[C@H]2[C@@H]3C=C(Cl)C4=CC(=O)[C@@H]5C[C@@H]5[C@]4(C)[C@H]3CC[C@@]21C", "outcome": "inactive"}
{"smiles": "Oc1ccccc1O", "outcome": "inactive"}
{"smiles": "O=C1OC(c2ccc(O)cc2)(c2ccc(O)cc2)c2ccccc21", "outcome": "inactive"}
{"smiles": "C=CCc1ccc(OC)c(OC)c1", "outcome": "inactive"}
{"read-out": "Fatty acid synthase (Homo sapiens) (UniProt P49327)", "assay": "LTEA_HepaRG_FASN: Life Technologies and Expression Analysis (LTEA) Assay for Fatty Acid Synthase (FASN) using HepaRG (AID 2283448)", "conditions": "mRNA level, 48 h; actives raise or lower the signal", "outline": "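HepaRG, 48 h exposure, 8-pt half-log series top 100 uM, 0.5% DMSO vehicle, duplicates. Readout: FASN transcript by Fluidigm qRT-PCR; housekeeping-normalized; bidirectional curve fit vs DMSO baseline.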"}
{"smiles": "CCN(CC)CCOc1ccc(C(=C(Cl)c2ccccc2)c2ccccc2)cc1", "outcome": "inactive"}
{"smiles": "CCC(C)N(C)C(=O)c1cc2ccccc2c(-c2ccccc2Cl)n1", "note": "(stereo not drawn)", "outcome": "inactive"}
{"smiles": "O=C(O)c1[nH]n(-c2ccc(S(=O)(=O)O)cc2)c(=O)c1N=Nc1ccc(S(=O)(=O)O)cc1", "outcome": "inactive"}
{"smiles": "CO[C@@H]1COCC[C@@H]1N[C@@H]1CC[C@@](C(=O)N2CCc3ncc(C(F)(F)F)cc3C2)(C(C)C)C1", "outcome": "inactive"}
{"smiles": "CC(=O)OC1CC(C)OC(C)O1", "note": "(stereo not drawn)", "outcome": "inactive"}
{"smiles": "CCCCCCC(CCCCCCCCCCC(=O)OCC(COC(C)=O)OC(C)=O)OC(C)=O", "note": "(stereo not drawn)", "outcome": "inactive"}
{"smiles": "CN(C)CCCN1c2ccccc2Sc2ccc(Cl)cc21", "AC50": "12.5 µM (active)"}
{"smiles": "O=C(O)CN(CC(=O)O)CC(=O)O", "outcome": "inactive"}
{"smiles": "Cc1ccc(-c2cc(C(F)(F)F)nn2-c2ccc(S(N)(=O)=O)cc2)cc1", "AC50": "76.7 µM (active)"}
{"smiles": "N[C@@H](Cc1c[nH]c2ccccc12)C(=O)O", "outcome": "inactive"}
{"smiles": "CCCCOC(=O)CCCCC(=O)OCCCC", "outcome": "inactive"}
{"smiles": "C#CC(O)C(CC)CCCC", "note": "(stereo not drawn)", "outcome": "inactive"}
{"smiles": "CCCCCCCCCC[N+](C)(C)[O-]", "outcome": "inactive"}
{"smiles": "O=C1c2c(O)cccc2Cc2cccc(O)c21", "outcome": "inactive"}
{"smiles": "CCCCCCCC(=O)OC", "outcome": "inactive"}
{"smiles": "NC(=Nc1ccccc1)Nc1ccccc1", "outcome": "inactive"}
{"smiles": "O=C(N[C@@H](c1ccccc1)[C@@H]1CCCCN1)c1cccc(C(F)(F)F)c1Cl", "AC50": "85 µM (active)"}
{"smiles": "COc1ccc(C(=O)Nc2nc3ccccc3c(NCc3ccccc3)c2C#N)cc1", "AC50": "10.3 µM (active)"}
{"smiles": "O=C(O)CC(O)(CC(=O)O)C(=O)O", "outcome": "inactive"}
{"smiles": "S=c1[nH]c2ccccc2s1", "outcome": "inactive"}
{"smiles": "O=C1NC(=O)C(c2ccccc2)(c2ccccc2)N1", "outcome": "inactive"}
{"smiles": "O=C(Oc1ccccc1)c1cccc(C(=O)Oc2ccccc2)c1", "outcome": "inactive"}
{"smiles": "CC1=C(C)S(=O)(=O)CCS1(=O)=O", "AC50": "81.6 µM (active)"}
{"smiles": "CC(COCC(C)OC(=O)c1ccccc1)OC(=O)c1ccccc1", "note": "(stereo not drawn)", "outcome": "inactive"}
{"smiles": "CCCCc1nc2cccnc2n1Cc1ccc(-c2ccccc2-c2nnn[nH]2)cc1", "AC50": "50 µM (active)"}
{"smiles": "CC(=O)O[C@]1(C(C)=O)CC[C@H]2[C@@H]3C=C(Cl)C4=CC(=O)[C@@H]5C[C@@H]5[C@]4(C)[C@H]3CC[C@@]21C", "AC50": "50 µM (active)"}
{"smiles": "Oc1ccccc1O", "outcome": "inactive"}
{"smiles": "O=C1OC(c2ccc(O)cc2)(c2ccc(O)cc2)c2ccccc21", "AC50": "89.6 µM (active)"}
{"smiles": "C=CCc1ccc(OC)c(OC)c1", "outcome": "inactive"}
